Shown are actives, neighbours in structure and some others; about 0.67% of the full set was active somewhere.
Rango-impB inh = qHTS Assay for Inhibitors of Rango (Ran-regulated importin-beta cargo) - Importin beta complex formation; Importin subunit beta-1 (Homo sapiens), Q14974; Rango CFP/YFP FRET sensor + importin beta, 45 min; Potency, µM (titrated, usually from 92.2 µM), for inactives: at the top dose inhibition of complex formation; 340,000 tested, 0.031% active; AID 540263, 2011;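 also: 0% = DMSO wells and 100% = buffer wells lacking importin beta; nearly all actives have a fitted effect of over 15% in size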
Target sequence (Q14974 whole entry, looked up): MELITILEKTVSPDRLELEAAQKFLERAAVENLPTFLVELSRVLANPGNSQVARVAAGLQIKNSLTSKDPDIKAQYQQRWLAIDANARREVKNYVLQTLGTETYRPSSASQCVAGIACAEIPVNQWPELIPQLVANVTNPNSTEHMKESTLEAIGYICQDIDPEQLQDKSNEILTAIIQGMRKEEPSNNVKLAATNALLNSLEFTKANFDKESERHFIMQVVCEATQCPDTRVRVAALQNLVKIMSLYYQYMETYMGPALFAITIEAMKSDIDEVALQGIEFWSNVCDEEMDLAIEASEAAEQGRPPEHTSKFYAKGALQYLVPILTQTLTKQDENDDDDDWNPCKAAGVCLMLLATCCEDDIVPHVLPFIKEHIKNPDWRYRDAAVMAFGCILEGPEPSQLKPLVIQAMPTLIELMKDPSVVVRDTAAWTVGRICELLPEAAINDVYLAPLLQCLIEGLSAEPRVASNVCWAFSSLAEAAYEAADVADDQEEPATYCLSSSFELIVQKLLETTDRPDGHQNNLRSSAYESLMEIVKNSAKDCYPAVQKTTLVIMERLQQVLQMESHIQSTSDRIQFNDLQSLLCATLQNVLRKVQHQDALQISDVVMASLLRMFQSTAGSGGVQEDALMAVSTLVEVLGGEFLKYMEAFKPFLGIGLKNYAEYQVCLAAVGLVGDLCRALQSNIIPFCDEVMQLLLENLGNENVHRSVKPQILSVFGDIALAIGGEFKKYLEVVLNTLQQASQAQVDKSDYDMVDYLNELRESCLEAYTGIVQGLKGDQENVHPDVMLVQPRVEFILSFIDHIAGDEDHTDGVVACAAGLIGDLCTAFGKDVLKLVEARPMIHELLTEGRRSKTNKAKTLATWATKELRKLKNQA
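FRET biosensor Rango (snurportin 1 IBB between N-terminal EYFP and C-terminal Cerulean), 50 nM in PBS/1 mM DTT/0.02% Tween-20/0.1% BSA, preincubated 5 min RT with compound; 0.125 microM importin beta added, 45 min RT, CFP/YFP FRET ratio read.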
gsp antagonist = qHTS for Antagonists of gsp, the Etiologic Mutation Responsible for Fibrous Dysplasia/McCune-Albright Syndrome: qHTS. gsp-mutant cells, cAMP HTRF, 30 min. Potency, µM (series often up to 76.9 µM), without a hit: at the top dose activity change, negative = inhibition, hits mostly inhibitors. 340,000 tested, 0.4% active; calls by dose curve; cell line not stated here;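 also: intracellular cAMP measured with PDE inhibitor Ro 20-1724 present during compound exposure; % is scaled to controls: 0 for no effect and ±100 for the full control effect; nearly all actives have a fitted effect of over 65% in size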
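Measurement of cellular cAMP by homogeneous time-resolved fluorescence following a 30 min compound exposure at 37C. The PDE inhibitor […] was present throughout; the assay buffer was DPBS with 0.05% BSA and 0.005% Tween 20.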
Rango dissoc inh = qHTS Assay for Inhibitors of RanGTP induced Rango (Ran-regulated importin-beta cargo) - Importin beta complex dissociation. Potency, µM (top dose mostly 46.1 µM), for inactives: top-dose activity change, negative = inhibition. 340,000 tested, 0.071% active. Snurportin-1 (Homo sapiens) + GTP-binding nuclear protein Ran (Homo sapiens) + Importin …. Biochemical FRET Rango-importin beta, RanGTP-induced dissociation. AID 540253, 2011; also: % of control where 0% means no effect; nearly all actives have a fitted effect of over 45% in size
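Quantitative HTS using a FRET biosensor: 0.1 uM Rango, 0.25 uM importin beta, 0.6 uM Ran, 2 mM GTP, 0.2 uM RCC1 final, PBS with DTT, Tween-20 and BSA. Post-read taken 45 min after Ran addition.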
S-ASM inh = Inhibitors of Secretory Acid Sphingomyelinase (S-ASM): qHTS; Sphingomyelin phosphodiesterase (Homo sapiens), P17405; placental ASM, HMU-PC fluorogenic substrate, 60 min; 340,000 tested, 0.006% active; Potency, µM (doses to about 57.5 µM), for the others: at the top dose activity change, negative = inhibition, usual class: inhibitors; active = well fitted inhibition curve with a large enough effect; inconclusive = small, poorly fitted or top-dose-only effect; inactive = no such curve, though single readings can be large or run the other way
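Fluorescence read-out (Ex 386 nm, Em 447 nm) after stopping the reaction at pH 10. Enzyme: ASM from human placenta; substrate HMU-PC0, 9 uM final; 60 min, 37 °C. Compound preincubation 10 min, ambient temperature.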
gsp agonist = qHTS for Agonist of gsp, the Etiologic Mutation Responsible for Fibrous Dysplasia/McCune-Albright Syndrome: qHTS | gsp mutant cells, cAMP HTRF, 30 min | Potency, µM (top dose mostly 76.9 µM), for inactives: at the top dose activation (cAMP increase), most hits filed as activators | 340,000 tested, 0.13% active | AID 624287, 2012; active = well fitted activation curve with a large enough effect; inconclusive = small, poorly fitted or top-dose-only effect, or another doubt; inactive = no such curve, though single readings can be large or run the other way; cell line not stated here;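 also: phosphodiesterase inhibitor Ro 20-1724 added with compounds to block cAMP breakdown; nearly all actives have a fitted effect of over 60% in size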
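Cells in DMEM/10% FBS with G418 were pretreated with compounds in DMSO plus […] (300 uM stock) for 30 min at 37C. cAMP was measured by HTRF (cAMP-d2 plus anti-cAMP antibody-K) after 30 min at room temperature.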
* marks the source's active call; other numbers are inactive results; ? = inconclusive; . = no result shown; [ ] = dose if it differs, or a comment. Unless noted, calls follow the shape of the full dose curve. Potency is read from the fitted curve at half-maximal effect.

SMILES | Rango-impB inh | gsp antagonist | Rango dissoc inh | S-ASM inh | gsp agonist
COc1ccc2cc(/C=C3\SC(=S)NC3=O)c(N3CCOCC3)nc2c1 | ? | 35.5µM* | -11.0% | -12.5% | 24.3%
Cc1cc(C)cc(NC(=O)/C=C/c2ccc([N+](=O)[O-])s2)c1 | ? | 4.8% | 1.03µM* | -2.6% | -9.6%
O=C(CNC(=O)c1cccc(F)c1)OCc1cc(=O)n2cc(Br)ccc2n1 | -4.4% | 3.2% | -9.6% | 1.2% | ?
CC1(NC(=O)CCc2nc3sc4c(c3c(=O)[nH]2)CCCC4)CCS(=O)(=O)C1 (stereo not drawn) | ? | -7.2% | ? | 2.6% | -7.8%[15.4 µM]
CC(CNC(=O)c1cc(COc2ccc3ncccc3c2)on1)c1ccccc1 (stereo not drawn) | -0.2% | 31.6µM* | -7.3% | -7.0% | -1.7%
CCO/C=C1/C(=O)N(c2ccc(OC)cc2)C(=O)c2ccccc21 | ? | -2.9% | ? | 464.4% | 10.6%
O=[N+]([O-])c1ccc(N/N=C/c2sc(N3CCOCC3)nc2-c2ccccc2)c(S(=O)(=O)Nc2ccccc2Cl)c1 | ? | 3.98µM* | ? | ? | -106.6%
Cc1cc(C)c(Nc2cc(S(=O)(=O)O)c(N)c3c2C(=O)c2ccccc2C3=O)c(C)c1 | 0.3% | 28.2µM* | -19.0% | 9.1% | -16.3%
CCCc1cc(=O)[nH]c(SCC(=O)N(CC)c2c(N)n(Cc3ccccc3)c(=O)[nH]c2=O)n1 | -2.8% | -1.1% | -4.7% | 2.7% | -34.1%
CCS(=O)(=O)Nc1ccc(C2=NN(C(=O)c3ccco3)C(c3cccs3)C2)cc1 (stereo not drawn) | -0.2% | ? | 0.7% | -2.9% | 2.7%[15.4 µM]
CCCCN1C(=O)N(CCc2ccc(F)cc2)S(=O)(=O)c2cc(C(F)(F)F)ccc21 | -0.2% | 5.1% | 0.4% | -2.6% | .
Cc1cccnc1CN1CCN(C(=O)c2cc(COc3ccc4ncccc4c3)on2)CC1 | -0.4% | 31.6µM* | 22.7% | -2.7% | 0.4%[15.4 µM]
CCOC(=O)/C(C(C)=O)=C1\OC(=O)c2ccccc21 | 1.9% | 1.7% | -3.6% | 5.0% | -47.6%
COc1ccc(-n2c(=S)[nH]c3sc(-c4ccccc4)cc3c2=O)c(OC)c1 | 2.8% | -9.5% | 23.5% | 11.6% | 62.2%[15.4 µM]
Cc1ccc(C)c(OCC(O)CN2CCN(CCN3C(=O)c4cccc5cccc(c45)C3=O)CC2)c1 (stereo not drawn) | -4.0% | -12.3% | -10.8% | -7.9% | -42.4%
COc1ccc(-c2nc(NC(=O)c3ccc(OCC(=O)N4CCOCC4)c(OC)c3)sc2C)cc1 | 0.9% | 35.5µM* | 7.6% | -28.9% | -16.5%
COC(=O)c1sc(NC(=O)C2CCCCC2C(=O)O)c(C(=O)OC)c1C (stereo not drawn) | 4.7% | 9.3% | 3.1% | -2.8% | 14.1µM*
CN(C)CCNc1ccc(CO)c2sc3ccc(O)cc3c(=O)c12 | 0.0% | -32.9% | 0.5% | -10.0% | 5.6%
Cc1nnc(N2C(=O)C(O)=C(C(=O)c3ccco3)C2c2ccc(C(C)(C)C)cc2)s1 (stereo not drawn) | ? | -5.1% | 25.9µM* | 11.1% | ?
CCN(C1CCCCC1)S(=O)(=O)CCNC(=O)c1ccccc1 | -2.7% | 4.1% | 0.4% | 1.7% | -9.7%
CCC1=C(OC(=O)N(CC)CC)N2C(=O)OC(=NCCc3c[nH]c4ccccc34)[C@]2(Cc2ccccc2)[C@H]2C1=CC[C@H]1C(=O)NC(=O)[C@H]12 | 0.3% | 11.2µM* | -15.2% | -5.2% | -2.4%
CCO/C=C1\C(=O)N(c2ccccc2)C(=O)c2ccccc21 | ? | -3.7% | 13µM* | 195.0% | -5.9%
COc1ccc(S(=O)(=O)N2CCC(C(=O)N[C@@H](C)C(=O)NC3CC3)CC2)cc1 | 0.3% | 20.6% | 9.5% | 3.1% | ?
Cc1cc(/C=C2\SC(=S)N(C)C2=O)c(C)n1-c1ccc(O)cc1 | ? | ? | ? | -21.4% | 29.0%
Cc1cccc(C(=O)N2CCCC(N3CCN(c4ccccc4)CC3)C2)n1 (stereo not drawn) | 0.4% | -0.7% | 5.8% | 2.6% | 8.4%
COc1ccc(OC)c(NC(=O)C(C)OC(=O)c2cc3ccccc3[nH]2)c1 (stereo not drawn) | -0.3% | 22.4µM* | 18.4% | -15.6% | 5.5%
C1CN(CCN2CCOCC2)CCN1 | 0.0% | -0.3% | -13.4% | -2.8% | 4.8%[15.4 µM]
CC(C)CC(=O)NC(NCC1CCCO1)C(Cl)(Cl)Cl (stereo not drawn) | ? | ? | -12.4% | -3.6% | -14.6%
